# The entries come from a sample that favours hits as a whole.
# HT1080 IDH1KD tx – qHTS for induction of synthetic lethality in tumor cells producing 2HG: qHTS for the HT-1080-IDH1KD cell line; HT-1080 IDH1 knockdown viability, ATP luminescence, 48 h; Potency, µM (top dose mostly 46.1 µM), most hits filed as cytotoxic; actives 2% (n = 360,000); AID 686971, 2013
#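 Viability of IDH1-knockdown HT-1080 fibrosarcoma cells was assessed by CellTiter-Glo after 48 h at 37 °C with titrated compound; concentration-effect curves were classified by fit quality and response size.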
# 12-LOX inh – Primary qHTS assay for inhibitors of human arachidonate 12S-lipoxygenase (ALOX12): Round 2; purified 12hLO, xylenol orange hydroperoxide absorbance; Potency, µM (series often up to 108 µM), most hits filed as inhibitors; actives 1.1% (n = 580,000); AID 1671190, 2021
# Target sequence (P18054 whole entry, looked up): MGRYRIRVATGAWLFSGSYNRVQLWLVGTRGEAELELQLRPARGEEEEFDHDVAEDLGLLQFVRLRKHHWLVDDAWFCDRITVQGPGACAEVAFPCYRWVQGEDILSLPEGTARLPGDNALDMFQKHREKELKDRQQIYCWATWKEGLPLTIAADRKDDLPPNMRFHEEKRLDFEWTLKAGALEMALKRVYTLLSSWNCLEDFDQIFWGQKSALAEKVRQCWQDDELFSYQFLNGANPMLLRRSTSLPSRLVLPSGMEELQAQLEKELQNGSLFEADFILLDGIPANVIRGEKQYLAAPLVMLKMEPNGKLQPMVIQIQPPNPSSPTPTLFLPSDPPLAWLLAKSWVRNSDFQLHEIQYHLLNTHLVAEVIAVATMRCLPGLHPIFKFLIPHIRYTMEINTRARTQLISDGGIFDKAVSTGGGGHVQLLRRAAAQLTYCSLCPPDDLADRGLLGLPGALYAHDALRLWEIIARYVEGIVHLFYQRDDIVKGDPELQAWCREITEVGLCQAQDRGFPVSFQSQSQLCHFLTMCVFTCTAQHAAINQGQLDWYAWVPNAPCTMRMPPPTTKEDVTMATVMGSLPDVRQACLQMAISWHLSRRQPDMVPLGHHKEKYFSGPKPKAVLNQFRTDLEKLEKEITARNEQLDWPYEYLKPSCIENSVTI
#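 Purified human 12hLO (150 nM final) in 25 mM Hepes, 0.01% Triton X-100, pH 7.0 was preincubated 15 min at room temperature with compound. Then 40 uM arachidonic acid was added, 30 min. Hydroperoxide was read by Fe-XO absorbance ratio 573/405 nm.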
# IL-1B inflam inh – qHTS for Inhibitors of Inflammasome Signaling: IL-1-beta AlphaLISA Primary Screen; THP-1 LPS/ATP IL-1B secretion, AlphaLISA, 16 h; active compounds read low; actives 4.7% (n = 360,000); activity change, % at 57.5 µM; AID 743279, 2014; in the data active = activity change below about -50%; inconclusive = mostly about -30% to -49%
#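 Secreted IL-1B measured by AlphaLISA bead assay after 16 h compound exposure of THP-1 cells; compounds (final up to 57.5 uM) added 1 h before LPS (250 ng/mL) and ATP (1.25 mM) stimulation; lower signal means less secretion.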
# HT1080-NT tox – qHTS for induction of synthetic lethality in tumor cells producing 2HG: qHTS for the HT-1080-NT fibrosarcoma cell line; HT-1080-NT fibrosarcoma viability, CellTiter-Glo ATP luminescence, 48 h; Potency, µM (doses to about 46.1 µM), actives largely listed as cytotoxic; actives 1.6% (n = 360,000);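 also: NT is the 2HG producing partner of a matched IDH1 knockdown line; nearly all actives have a fitted effect of over 55% in size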
#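 Viability by CellTiter-Glo luminescence after 48 h compound exposure at 37C of HT-1080-NT cells (750/well, RPMI, 5% FBS). % activity scaled between DMSO wells and medium-only wells, then curve-fitted and categorized by curve class.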
# DT40 TDP1 CPT – qHTS for Inhibitors of human tyrosyl-DNA phosphodiesterase 1 (TDP1): qHTS in cells in presence of CPT; chicken DT40 Tdp1-/-;hTDP1 cells + 20 nM CPT, ATP luminescence, 48 h; Potency, µM (titrated, usually from 46.2 µM), actives largely listed as inhibitors; actives 12% (n = 420,000); AID 686979, 2013; also: nearly all actives have a fitted effect of over 55% in size
#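 Chicken DT40 Tdp1-/- cells complemented with human TDP1, 400 cells/well, exposed to compounds plus 20 nM camptothecin for at least 48 h at 37 C; viability read as ATP content by CellTiter-Glo luminescence.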
# DT40 TDP1 no CPT – qHTS for Inhibitors of human tyrosyl-DNA phosphodiesterase 1 (TDP1): qHTS in cells in absence of CPT. DT40 Tdp1-/- hTDP1 cells, no CPT, ATP luminescence, 48 h. Potency, µM (series often up to 46.2 µM), actives largely listed as inhibitors. actives 15% (n = 420,000). AID 686978, 2013; also: nearly all actives have a fitted effect of over 55% in size
#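 No-CPT arm: Tdp1-/-;hTDP1 DT40 cells (400/well) plus compounds, incubated ≥48 hr at 37 °C. Readout CellTiter-Glo luminescence.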
# Hits are given with their value; . = inactive; ? = inconclusive; / = no result given; ! = not active in a repeat; [ ] = dose if it differs, or a comment. Unless noted, calls follow the shape of the dose curve; as a rule, active = well fitted curve in the direction sought with a large enough effect; inconclusive = small, poorly fitted or top-dose-only effect, or another doubt; inactive = no such curve, though single readings can be large; an effect the other way counts as inactive or inconclusive.
SMILES,HT1080 IDH1KD tx,12-LOX inh,IL-1B inflam inh,HT1080-NT tox,DT40 TDP1 CPT,DT40 TDP1 no CPT
CC1=CC(c2ccccc2)=NS(=O)(=O)N1,.,.,-104.0,.,.,.
O=C(CCN1C(=O)c2ccccc2S1(=O)=O)Nc1ccccc1F,.,.,-60,.,.,.
Cc1onc(-c2ccccc2)c1C(=O)N1CCN(S(=O)(=O)c2ccc(Cl)cc2)CC1,.,?,.,.,.,.
CC(=O)c1c(C)[nH]c(C(=O)OCC(=O)N2CCc3ccccc3C2)c1C,.,.,.,.,23µM,16µM
Cc1c(CCO)sc[n+]1CC(=O)OCCC12CC3CC(CC(C3)C1)C2,.,.,.,.,?,?
COc1ccc(-c2cc3nc(C)cc(N4CCN(C(=O)c5ccoc5)CC4)n3n2)cc1,.,.,?,.,18µM,21µM
CC(C)[C@H]1COCCS(=O)(=O)N1Cc1ccccc1-c1cccc2c1oc1ccccc12,.,.,.,.,?,18µM
CCc1ccc2nc(N(CCN(CC)CC)C(=O)c3ccco3)sc2c1,/,?,/,/,21µM,?
CC(=O)Nc1cccc(OCCCNC(=O)c2ccc(C(C)(C)C)cc2)c1,14.6µM,.,.,?,?,?
CN1CCN(c2ccccc2NC(=O)c2ccc([N+](=O)[O-])o2)CC1,.,/,.,.,7.31µM,9.2µM
CCCCCCCCN1C(=O)[C@H](CC(=O)NCc2cccs2)C[C@@]2(C(=O)OC)CCCCC=C12,?,.,.,?,16.4µM,14.6µM
CCOC(=O)C(Cc1ccccc1)C(=O)NCc1ccccc1 (stereo not given),.,.,.,.,.,.
CC1CCC(NC(=O)c2ccc(CS(=O)(=O)c3ccc(Cl)cc3)o2)CC1 (stereo not given),/,.,/,/,18.4µM,18.4µM
O=C(Nc1cnc(N2CCC(N3CCCCC3)CC2)c(C(=O)O)c1)c1ccc(Br)cc1,/,39.8µM,/,/,.,.
COc1ccc2[nH]c3c(c2c1)CCN1C(=O)N([C@@H](C)C(=O)NCCc2ccc(F)cc2)C(=O)[C@]31C,.,.,.,.,23.1µM,7.31µM
COc1ccc([C@H]2C[C@H](O)[C@@H](n3cc(C4CC4)nn3)CN2CC2CCCCC2)cc1,.,.,.,.,?,?
COc1cccc(-c2nc(-c3ccc(NC(=O)Cc4ccccc4OC)cc3)no2)c1,.,/,.,.,?,?
Cc1nc(Sc2ccc(Br)cc2)c(C#N)c(C)c1[N+](=O)[O-],?,.,-104.8,?,20.6µM,9.2µM
COc1ccccc1Nc1ncnc2scc(-c3ccc(F)cc3)c12,/,.,/,/,?,?
Cc1ccc(C#N)c(N2CC[C@@]3(O)CCN(S(=O)(=O)N(C)C)C[C@H]3C2)n1,/,.,/,/,/,/
CCN(C(=O)c1coc(=O)c(Br)c1)c1ccc2c(c1)OCO2,?,?,.,?,1.5µM,1µM
CCn1c(SCC(=O)N2CCCCC2C)nc2ccsc2c1=O (stereo not given),.,.,.,.,10µM,?
CCn1cnc2cc(NCc3ccc(C)cc3)ccc21,.,.,-57,.,.,.
CCOc1ccc(CCNC(=O)c2ccc(Cn3c(=O)c4cccn4c4cccnc43)cc2)cc1,/,?,/,/,13µM,20.6µM
CCOc1ccc(-c2cc(C(=O)N3CCCC3c3nncn3C(C)C)[nH]n2)cc1 (stereo not given),/,.,/,/,/,/
SMILES,HT1080 IDH1KD tx,12-LOX inh,IL-1B inflam inh,HT1080-NT tox,DT40 TDP1 CPT,DT40 TDP1 no CPT
COC1C(=O)N(C2CCN(S(=O)(=O)c3cccnc3)CC2)C12CCOCC2 (stereo not given),/,.,/,/,/,/
CCOC(=O)/C=C1\CC(C(=O)OCC)Oc2c(OC)cccc21 (stereo not given),.,?,.,.,?,23.1µM!
Cc1ccc(S(=O)(=O)N2CCN(Cc3ccccn3)CC2)cc1,.,.,.,.,.,?
CCCCCCN1C[C@H](n2cc(-c3ccc(F)cc3)nn2)[C@@H](O)C[C@@H]1c1ccc(OC)cc1,.,?,.,.,?,?
COc1ccc(C(=O)CC2(O)C(=O)Nc3c(Cl)ccc(Cl)c32)cc1 (stereo not given),/,.,/,/,/,/
COc1cc(C(=O)NC2CCN(Cc3ccccc3)CC2)cc(Cl)c1OC,.,.,.,.,?,?
COc1cccc(Nc2ncc3nc(CCc4ccccc4)c(=O)n(Cc4cccs4)c3n2)c1,/,?,/,/,.,.
CC(NC(=O)c1ccc(Cl)cc1)C(=O)NCc1cnn(-c2ccccc2)c1 (stereo not given),/,.,/,/,/,/
CN(CC(=O)Nc1cccc(F)c1)C(=O)c1ccc(N2CCCCC2)c([N+](=O)[O-])c1,.,.,.,?,16.4µM,14.6µM
Nc1ncnc2c1ncn2[C@@H]1O[C@H](C(=O)N[C@@H](CCc2ccccc2)C(=O)O)[C@@H](O)[C@H]1O,/,.,/,/,/,/
Cc1cnccc1C(=O)O,/,.,/,/,/,/
CN(C)S(=O)(=O)c1ccc(N2CCCC2)c(C(=O)N2CCc3ccccc32)c1,/,.,/,/,/,/
COc1ccc(C)cc1NC(=O)Nc1ccc(C(=O)N2CCCC2)cc1,?,.,?,?,26µM,?
COCCNC(=O)C(C)[C@@H]1CCc2c(C)cc(OC)c(C)c2C1 (stereo not given in full),/,.,/,/,/,/
O=c1oc2ccccc2cc1-c1cn2cc(Cc3ccc(Br)cc3)sc2n1,/,.,/,/,1.3µM,0.581µM
Cc1ccc2c(c1)C(CCN)C(=O)N2Cc1ccccc1 (stereo not given),.,?,.,.,?,21µM
CC1(Cc2ccccc2C#N)C(=O)Nc2ccc(OC(F)(F)F)cc21 (stereo not given),.,.,.,.,.,.
Cc1ccc(S(=O)(=O)C(C#N)c2nc3ccccc3nc2N2CCCC2)cc1 (stereo not given),.,?,.,.,.,?
O=C(NC1CCN(c2cc(-c3ccc(F)cc3)[nH]n2)C1)c1ccc2cc[nH]c2c1 (stereo not given),/,.,/,/,/,/
CC(=O)c1ccc(OCc2ccccc2Cl)cc1,/,.,/,/,/,/
O=C(C[C@H]1C/C=C\C[C@@H](Cc2ccc(F)cc2)C(=O)O[C@H](c2ccccc2)CNC1=O)NCCO,.,.,.,.,?,?
COc1ccc(-c2cc(C(=O)Nc3sc4c(c3C#N)CCCC4)c3ccccc3n2)cc1,.,.,.,.,.,?
COCCn1c(SCC(=O)c2ccccc2OC)nnc1-c1ccc(Cl)cc1,/,.,/,/,/,/
COc1cc(CN(C)CC2CCCN(CCc3ccccc3F)C2)cc(Cl)c1OC (stereo not given),?,?,-83.8,.,?,25.9µM
CC(C)(C)c1cccc(C2(O)C(=O)c3ccccc3C2=O)c1O,?,.,.,.,?,9.2µM

# Screening results deposited in PubChem BioAssay by National Center for Advancing Translational Sciences (NCATS).
